Our source for the outcome and AC50 values is PubChem BioAssay (EPA / NIEHS).

The AC50 is the concentration at which the activity in the assay is half-maximal.

The structures appear in SMILES notation. The source made the active and inactive calls. How the source made its calls: active means hit-call score of the fitted dose curve at least 0.9, where 1 is the maximum; inactive means score below 0.9.

The nature of experiment [1]: APR_HepG2_CellCycleArrest_1hr: Apredica 1-hour HepG2 Assay for Cell Cycle Arrest (AID 2282666). Particulars: high-content imaging, actives raise or lower the signal. Put shortly: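 Cell cycle arrest scored from nuclear DNA content (Hoechst 33342) using high-content imaging of fixed HepG2 cells after 1 h treatment across 0.39–200 uM, in duplicate. Gain or loss fitted relative to 0.5% DMSO.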

Experiment [2] in a line: APR_HepG2_CellLoss_1hr: Apredica 1-hour HepG2 Assay for Cell Loss (AID 2282668).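 Further: curves fitted both ways against DMSO so gain or loss of cells counts.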 As to conditions: high-content imaging. Put shortly:
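Cell number comes from high-content imaging of Hoechst-labelled nuclei in fixed HepG2 cells. Cells were exposed for 1 h to ten concentrations from 0.39 to 200 uM in 0.5% DMSO. Gain or loss was fitted against DMSO controls.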

Experiment [3] is described as follows: APR_HepG2_MicrotubuleCSK_1hr: Apredica 1-hour HepG2 Assay for Microtubule CSK Stabilty (AID 2282669). As to conditions: HepG2 microtubule cytoskeleton imaging, actives raise or lower the signal. In short, it runs like this:
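Alpha-tubulin immunofluorescence, imaged by automated high-content microscopy with Hoechst nuclear segmentation, measured cytoskeletal change after 1 h dosing of HepG2 at 0.39–200 uM in 0.5% DMSO. Activity fitted in both directions relative to DMSO.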

A short description of experiment [4]: APR_HepG2_MitoticArrest_1hr: Apredica 1-hour HepG2 Assay for Mitotic Arrest (AID 2282672). As to conditions: high-content imaging, actives raise or lower the signal. Put shortly:
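Ten-point concentration series (0.39 to 200 uM, duplicates, 0.5% v/v DMSO) applied to human HepG2 liver cells for 1 hr. High-content imaging of phospho-histone H3 and Hoechst-stained nuclei after fixation and permeabilization; DMSO-normalised bidirectional fit.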

The nature of experiment [5]: APR_HepG2_MitoMembPot_1hr: Apredica 1-hour HepG2 Assay for Mitochondrial Membrane Potential (AID 2282675). As to conditions: imaging, actives raise or lower the signal. Put shortly:
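Mitochondrial membrane potential read as MitoTracker Red CMXRos intensity by automated imaging of fixed HepG2 cells. Dye at 250 nM for 30 min pre-fixation; compounds 0.39 to 200 uM for 1 hour, duplicate wells, 0.5% DMSO.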

A short description of experiment [6]: APR_HepG2_CellCycleArrest_24hr: Apredica 24-hour HepG2 Assay for Cell Cycle Arrest (AID 2282905).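 Further: cell cycle arrest scored as ratio of 2N to 4N nuclear DNA content.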 As to conditions: imaging, actives raise or lower the signal. Put shortly: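 Step one: dose HepG2 with test compounds, 0.39–200 uM, 0.5% DMSO, 24 hr. Step two: fix, permeabilize, stain nuclei with Hoechst 33342. Step three: image six fields per well at 20x, quantify DNA content, fit bidirectionally relative to DMSO.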

Experiment [7] in a line: APR_HepG2_StressKinase_1hr: Apredica 1-hour HepG2 Assay for Stress Kinase (AID 2282906). Particulars: HepG2 stress kinase (phospho-c-Jun) imaging, actives raise or lower the signal. Put shortly:
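High-content imaging of phospho-c-Jun immunostaining (with Hoechst nuclear identification) after a 1 h exposure of HepG2 cells to 10 concentrations from 0.39 to 200 uM, final DMSO 0.5%. Fitted bidirectionally against DMSO.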

Experiment [8] in a line: APR_HepG2_NuclearSize_24hr: Apredica 24-hour HepG2 Assay for Nuclear Size (AID 2282907). As to conditions: high-content imaging, actives raise or lower the signal. Put shortly:
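After fixation and permeabilization, 24-hr-treated HepG2 cells were stained with Hoechst 33342 and imaged on an ArrayScan (20x). Doses spanned 0.39–200 uM in duplicate. Nuclear diameter changes in either direction were fitted relative to 0.5% DMSO controls.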

The nature of experiment [9]: APR_HepG2_CellLoss_24hr: Apredica 24-hour HepG2 Assay for Cell Loss (AID 2282908).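 On AC50: fit in both directions so a hit may be cell loss or gain.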 As to conditions: high-content imaging. Put shortly: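 Duplicate wells received compound at ten concentrations (0.39–200 uM; final DMSO 0.5% v/v). After fixation with formaldehyde, nuclei stained with Hoechst 33342 were imaged at 20x. Loss or gain of cell count was fitted relative to DMSO controls.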

Experiment [10] is described as follows: APR_HepG2_MicrotubuleCSK_24hr: Apredica 24-hour HepG2 Assay for Microtubule CSK Stabilty (AID 2282909). Particulars: HepG2 microtubule cytoskeleton imaging, actives raise or lower the signal. In short, it runs like this:
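Microtubule stability is scored from tubulin immunofluorescence in fixed HepG2 cells imaged at 20x. Cells receive ten compound concentrations up to 200 uM for 24 h; taxol and DMSO serve as positive and negative controls.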

The nature of experiment [11]: APR_HepG2_MitoticArrest_24hr: Apredica 24-hour HepG2 Assay for Mitotic Arrest (AID 2282910). As to conditions: high-content imaging, actives raise or lower the signal. In short, it runs like this: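 HepG2, 24 hr dosing, 0.39–200 uM, 0.5% DMSO final. Formaldehyde-fixed, Triton-permeabilised, anti-phospho-histone H3 plus Hoechst. ArrayScan imaging at 20x; bidirectional fit vs DMSO baseline.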

A short description of experiment [12]: APR_HepG2_MitoMembPot_24hr: Apredica 24-hour HepG2 Assay for Mitochondrial Membrane Potential (AID 2282911). As to conditions: imaging, actives raise or lower the signal. In short, it runs like this:
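Mitochondrial membrane potential imaged via MitoTracker Red CMXRos (250 nM, 30 min pre-fixation) in fixed HepG2 cells with Hoechst nuclear identification. Ten concentrations 0.39–200 uM, 24 h treatment, 0.5% DMSO; CCCP as positive control.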

The nature of experiment [13]: APR_HepG2_MitoMass_24hr: Apredica 24-hour HepG2 Assay for Mitochondrial Mass (AID 2282912). As to conditions: high-content imaging, actives raise or lower the signal. Put shortly:
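Readout: fluorescence of MitoTracker Red CMXRos (250 nM, added 30 min pre-fixation) in fixed HepG2 cells imaged by HCS. Exposure lasted 24 hr at 0.39–200 uM; increases and decreases were both fitted relative to DMSO.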

Experiment [14] can be described thus: APR_HepG2_p53Act_24hr: Apredica 24-hour HepG2 Assay for p53 Activation (AID 2282913).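 Further: p53 protein immunofluorescence averaged per cell in HepG2 with Hoechst nuclei.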 As to conditions: high-content imaging, actives raise or lower the signal. In short, it runs like this:
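Fluorescence imaging of formaldehyde-fixed HepG2 cells labelled for p53 and with Hoechst, 24 h after dosing (0.39–200 uM, duplicate wells, 0.5% v/v DMSO). Signal fitted in both directions relative to DMSO.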

A short description of experiment [15]: APR_HepG2_CellCycleArrest_72hr: Apredica 72-hour HepG2 Assay for Cell Cycle Arrest (AID 2282914). Particulars: high-content imaging, actives raise or lower the signal. Put shortly: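 Read-out: nuclear DNA content from Hoechst 33342 high-content imaging (20x, six fields/well) after 3.7% formaldehyde fixation, fitted bidirectionally against DMSO. Treatment was 72 h in HepG2, ten concentrations 0.39–200 uM, duplicate, 0.5% DMSO.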

A short description of experiment [16]: APR_HepG2_CellLoss_72hr: Apredica 72-hour HepG2 Assay for Cell Loss (AID 2282915). Particulars: high-content imaging. In short, it runs like this: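 HepG2 cells exposed 72 h to compound at 0.39–200 uM (10 concentrations, duplicate) in 0.5% DMSO. Fixed with 3.7% formaldehyde and Hoechst 33342-stained. Imaged at 20x; nuclear count gives cell number, fitted bidirectionally versus DMSO.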

The nature of experiment [17]: APR_HepG2_p53Act_1hr: Apredica 1-hour HepG2 Assay for p53 Activation (AID 2282671). Particulars: high-content imaging, actives raise or lower the signal. Put shortly: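 After 1 h exposure (0.39–200 uM, 0.5% DMSO final, duplicates), fixed HepG2 cells were labelled with anti-p53 antibody plus Hoechst nuclear stain. Fluorescence quantified by automated 20x imaging; changes fitted in both directions against DMSO.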

Experiment [18] is described as follows: APR_HepG2_P-H2AX_1hr: Apredica 1-hour HepG2 Assay for H2AX Phosphorylation (AID 2282673). As to conditions: high-content imaging, actives raise or lower the signal. In short, it runs like this: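 Phospho-H2A.x immunofluorescence (1:200, FITC secondary) plus Hoechst nuclear stain, quantified by high-content imaging in HepG2 after 1 hr compound exposure. Ten concentrations, 0.39 to 200 uM, in duplicate with 0.5% DMSO; fit both directions against DMSO.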

A short description of experiment [19]: APR_HepG2_NuclearSize_1hr: Apredica 1-hour HepG2 Assay for Nuclear Size (AID 2282670). Particulars: high-content imaging, actives raise or lower the signal. Put shortly:
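Nuclear size measured by high-content imaging of Hoechst 33342 nuclear stain after formaldehyde fixation; human HepG2 line exposed 1 hr to compounds at 0.39–200 uM in 0.5% DMSO, with bidirectional curve fitting relative to DMSO.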

A short description of experiment [20]: APR_HepG2_MitoMass_1hr: Apredica 1-hour HepG2 Assay for Mitochondrial Mass (AID 2282674). As to conditions: high-content imaging, actives raise or lower the signal. In short, it runs like this:
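Mitochondrial mass is taken from MitoTracker Red CMXRos (250 nM, 30 min, pre-fixation) fluorescence imaged at 20x in HepG2 cells. Exposure lasted 1 hr across ten concentrations, 0.39 to 200 uM, 0.5% DMSO; DMSO baseline, bidirectional fitting.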

As to `C#CC(C)(C)NC(=O)c1cc(Cl)cc(Cl)c1`, the result in experiment [1], in experiment [2], in [3], in [4], in experiment [5] and in experiment [6] was inactive. In addition, the compound was classed as inactive in experiment [7], in experiment [8], in experiment [9], in experiment [10], in experiment [11] and in [12]. For the same compound, the compound was classed as inactive in [13], in [14] and in [15]. For the same compound, the AC50 in experiment [16] is 69.1 µM (active).

Consider `CCOP(=O)(NC(C)C)Oc1ccc(SC)c(C)c1` (configuration not stated), for which the result in experiment [1], in experiment [2], in experiment [3], in experiment [17], in [18] and in experiment [5] was inactive. For the same compound, the compound was classed as inactive in experiment [6], in experiment [7], in experiment [8], in experiment [9], in [10] and in experiment [11]. Besides, the compound was called inactive in [12], in experiment [13], in experiment [14] and in experiment [15]. The AC50 in experiment [16] is 89.2 µM (active).

Turning to `Cc1nn(-c2cc(NS(C)(=O)=O)c(Cl)cc2Cl)c(=O)n1C(F)F`, the outcome in experiment [1], in experiment [2], in [19], in experiment [17], in experiment [4] and in experiment [20] was inactive. The compound was called inactive in experiment [5], in experiment [6], in [7], in experiment [8], in experiment [9] and in [10]. Further, the compound was classed as inactive in experiment [11], in experiment [12], in experiment [13], in [14], in [15] and in experiment [16].

`CCCSP(=O)(OCC)SCCC`: the result in [1], in experiment [2], in [3], in experiment [5], in experiment [6] and in [7] was inactive. The compound was classed as inactive in experiment [8], in experiment [9], in experiment [10], in [11], in experiment [12] and in experiment [13]. In addition, the compound was classed as inactive in experiment [15] and in [16].

Turning to `CCCCOC(=O)c1ccccc1C(=O)O`, the compound was classed as inactive in experiment [1], in [2], in [3], in experiment [19], in experiment [4] and in [18]. In addition, the call in [5], in experiment [6], in [7], in experiment [8], in [9] and in experiment [10] was inactive. In addition, the compound was called inactive in experiment [11], in experiment [12], in experiment [13], in experiment [14], in [15] and in [16].

Regarding `CN(C)[C@@H]1C(=O)C(C(N)=O)=C(O)[C@@]2(O)C(=O)C3=C(O)c4c(O)cccc4[C@@](C)(O)[C@H]3[C@H](O)[C@@H]12`, the call in [1], in [2], in experiment [3], in experiment [18], in [20] and in [5] was inactive. For the same compound, the result in [6], in experiment [7], in [8], in experiment [9], in [10] and in experiment [11] was inactive. Also, the call in experiment [12], in [13], in experiment [15] and in experiment [16] was inactive.

Regarding `COP(=O)(OC)C(O)C(Cl)(Cl)Cl` (configuration not stated), the compound was classed as inactive in experiment [1], in experiment [2], in experiment [3], in experiment [4], in experiment [5] and in [7]. Besides, the compound was classed as inactive in [8], in [12], in experiment [13] and in [14]. In addition, the half-maximal activity concentration (AC50) is 164 µM (active) in [6]; 76.8 µM (active) in [9]; 97.7 µM (active) in experiment [10]; 103 µM (active) in experiment [11]; 184 µM (active) in [15]; 100 µM (active) in experiment [16].

On to `O=c1ccc(=O)[nH][nH]1`, for which the result in experiment [1], in experiment [2], in [3], in [17], in experiment [20] and in [5] was inactive. Further, the compound was classed as inactive in experiment [6], in experiment [7], in experiment [8], in experiment [9], in experiment [10] and in experiment [11]. The compound was called inactive in experiment [12], in [13], in experiment [14], in experiment [15] and in experiment [16].
